Results: PubChem BioAssay AID624273 (Broad Institute, 2012)
Out of some 1,000 compounds screened, about 230 (23%) were called active. Another 1% or so got no clear call; they are omitted. How the calls were made is not given here. The list shows a part of the results. Entries with a potency or affinity are not part of this list.

The molecules below were run against Long-chain-fatty-acid--AMP ligase FadD28 (Mycobacterium tuberculosis (strain ATCC 25618 / H37Rv)) (UniProt P9WQ59) (assay: inhibitors of FadD28 bisubstrate probe binding, dose response, biochemical, fluorescence polarization, cherry-pick (AID 624273)). Settings: series mostly up to 50 µM.
Chain of Long-chain-fatty-acid--AMP ligase FadD28 (Mycobacterium tuberculosis (strain ATCC 25618 / H37Rv)) (P9WQ59 whole entry, looked up): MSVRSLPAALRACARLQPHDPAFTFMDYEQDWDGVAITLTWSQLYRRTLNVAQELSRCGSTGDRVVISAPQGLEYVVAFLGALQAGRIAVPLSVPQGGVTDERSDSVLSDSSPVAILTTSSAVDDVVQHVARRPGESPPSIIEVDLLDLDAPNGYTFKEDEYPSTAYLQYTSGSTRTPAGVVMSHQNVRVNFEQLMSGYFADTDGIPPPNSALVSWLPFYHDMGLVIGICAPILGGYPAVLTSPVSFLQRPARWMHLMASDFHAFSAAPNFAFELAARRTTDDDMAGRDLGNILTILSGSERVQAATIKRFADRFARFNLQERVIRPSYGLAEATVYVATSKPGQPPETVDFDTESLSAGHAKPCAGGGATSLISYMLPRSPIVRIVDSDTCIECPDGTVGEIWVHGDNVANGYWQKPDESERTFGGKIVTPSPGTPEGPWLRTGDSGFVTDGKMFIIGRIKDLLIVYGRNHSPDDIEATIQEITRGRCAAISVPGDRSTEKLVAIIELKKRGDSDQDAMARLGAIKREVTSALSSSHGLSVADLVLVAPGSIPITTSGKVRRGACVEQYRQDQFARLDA
For `Nc1ccccc1C#Cc1ccc([N+](=O)[O-])cc1`, the outcome was “inactive”.
For `Cc1cccnc1C(NC(=O)C1CCN(CCCc2ccccc2)CC1)c1ccc(Cl)cc1` (stereo not drawn), the outcome was “inactive”.
In the case of `CON(C)C(=O)c1ccccc1N(C)C(=O)OC(C)(C)C`, the outcome is reported as “inactive”.
With `CC1CCN(S(=O)(=O)c2ccc(NC(=O)Cn3nnc(-c4ccccc4F)n3)cc2)CC1` the outcome was “inactive”.
For `O=C(CSc1nnc(Cc2ccccc2)o1)c1ccc2c(c1)OCO2`, the outcome was “inactive”.
`O=C(CSc1ccc(-c2nc3ccccc3[nH]2)cn1)Nc1ccc(S(=O)(=O)NC2CC2)cc1` was tested, and the outcome was “inactive”.
With `Cc1ccc(C)c(OCCC(=O)OCC(=O)Nc2cccc(S(=O)(=O)N3CCCC3)c2)c1` the outcome was “inactive”.
With `Cc1ccc(NC(=O)COC(=O)c2cccc(S(=O)(=O)N3CCCCCC3)c2)cc1` the outcome was “inactive”.
In the case of `CC(Sc1nnc(CNc2cccc3ccccc23)n1-c1ccccc1)C(=O)N/N=C/c1ccco1` (stereo not drawn), the outcome is reported as “inactive”.
`Cc1cc(C)c2sc(N(CCCN(C)C)C(=O)c3ccc(S(=O)(=O)N4CCCc5ccccc54)cc3)nc2c1` was tested, and the outcome was “inactive”.
With `CC1(C)Oc2ccc3ccc(=O)oc3c2/C(=C/O)C1=O` the outcome was “inactive”.
In the case of `COc1ccc(C2NC3=C(CCC3)C3(C#N)C4(N=C(N)C23C#N)OCCO4)cc1` (stereo not drawn), the outcome is reported as “inactive”.
In the case of `O=C(Cc1ccc(Cl)cc1)Nc1ccc(N2CCN(C(=O)c3ccco3)CC2)c(Cl)c1`, the outcome is reported as “inactive”.
`Cc1nn(-c2ccccc2)c(Cl)c1/C=N/NC(=O)c1cccnc1` was tested, and the outcome was “inactive”.
`CCOC(=O)c1c(C)nc2sc3c(=O)n(-c4ccc(C(C)=O)cc4)cnc3c2c1-c1ccc(OC)cc1` was tested, and the outcome was “inactive”.
In the case of `C=CCOc1ccc(C2OC34CCCCC3C(C#N)(C#N)C2(C#N)C(=N)O4)cc1` (stereo not drawn), the outcome is reported as “inactive”.
With `N/C(CSc1ccc(Cl)cc1)=N\NC(=O)c1ccncc1` the outcome was “inactive”.
With `Cc1c(NC(=O)c2ccc3ncccc3c2)c(=O)n(-c2ccccc2)n1C` the outcome was “inactive”.
With `COC(=O)c1cc(C)nc2c1C(=O)C(=O)C=C2N1CCOCC1` the outcome was “inactive”.
In the case of `Cc1ccc(OCCC(=O)OCC(=O)c2c(N)n(CC(C)C)c(=O)n(C)c2=O)cc1`, the outcome is reported as “inactive”.
For `CCC(=O)c1cccc(-c2ccccc2)c1CC`, the outcome was “inactive”.
`COc1ccc(CN(C)C(=O)c2ccc(OCC(=O)Nc3cccc(C(F)(F)F)c3)c(OC)c2)c(OC)c1` was tested, and the outcome was “inactive”.
In the case of `COc1cc(OC)c(C2=NOC(C(=O)Nc3c(C)n(C)n(-c4ccccc4)c3=O)C2)cc1Cl` (stereo not drawn), the outcome is reported as “inactive”.
With `CCCCOc1ccc(Nc2cc(Cl)ccc2C(=O)O)cn1` the outcome was “inactive”.
In the case of `N#CCC(=O)Nc1ccc(C(=O)OCC(=O)Nc2cccc(C(F)(F)F)c2)cc1`, the outcome is reported as “inactive”.
For `Cc1ccc(NC(=O)CN2C(=O)S/C(=C/c3ccc(-c4cc(C(=O)O)ccc4C)o3)C2=O)cc1C`, the outcome was “inactive”.
In the case of `O=C(NCc1ccccc1)C1=C[C@@H](c2ccc(C(F)(F)F)cc2)C[C@@H](OCCCCO)O1`, the outcome is reported as “inactive”.
`NC(Cc1ccc(C(F)(F)F)cc1)c1csc(NC(=O)Nc2ccccc2Cl)n1` (stereo not drawn) was tested, and the outcome was “inactive”.
In the case of `Cc1onc(C(=O)N2CCC(C(N)=O)CC2)c1-c1ccccc1Cl`, the outcome is reported as “inactive”.
For `COc1cc(NC(=O)C2CCN(S(=O)(=O)c3ccc(Cl)cc3)CC2)ccc1-n1cnnn1`, the outcome was “inactive”.
For `CSc1cccc(CN2CCC(CCC(=O)NC3CC3)CC2)c1`, the outcome was “inactive”.
In the case of `S=c1nc(-c2ccco2)[nH][nH]1`, the outcome is reported as “inactive”.
In the case of `COc1ccc(OC)c(-n2c(-c3cc(-c4ccco4)[nH]n3)n[nH]c2=S)c1`, the outcome is reported as “inactive”.
`Cc1nnc(NC(=O)C2CC(=O)N(c3ccc4c(c3)OCCO4)C2)s1` (stereo not drawn) was tested, and the outcome was “inactive”.
`COc1ccc(C2(CNC(=O)C(c3ccccc3)c3ccccc3)CCOCC2)cc1OC` was tested, and the outcome was “inactive”.
With `NNC(=O)C1CCCn2c1nc1sc3c(c1c2=O)CCCC3` (stereo not drawn) the outcome was “inactive”.
With `COc1ccc(CNC(=O)c2ccc(Cl)c(S(=O)(=O)N3CCCCCC3)c2)cc1` the outcome was “inactive”.
`Cc1ccc(CSCCNC(=O)c2ccc(NS(C)(=O)=O)cc2)cc1` was tested, and the outcome was “inactive”.
With `O=C(CSc1ccc(Cl)cc1)N1CCOCC1` the outcome was “inactive”.
For `COc1ccc(CCNC(=O)c2ccc(CNS(=O)(=O)c3cccc(Cl)c3)cc2)cc1OC`, the outcome was “inactive”.
In the case of `COc1ccc(C(=O)NCCSCc2ccc(C)cc2)cc1`, the outcome is reported as “inactive”.
For `Cc1ccc(C(=O)NCCSCc2ccc(Cl)cc2Cl)cc1[N+](=O)[O-]`, the outcome was “inactive”.
`Cc1ccc(CSCCNC(=O)/C=C/c2ccccc2Cl)cc1` was tested, and the outcome was “inactive”.
For `Brc1ccc(Sc2cnc3ccccc3n2)cc1`, the outcome was “inactive”.
For `C=CCSc1nnc2nc3c(nn12)c1cc(C)ccc1n3CC=C`, the outcome was “inactive”.
For `COc1ccc(C(=O)Nc2ccc(C)cn2)cc1S(=O)(=O)N1CCCc2ccccc21`, the outcome was “inactive”.
With `COc1ccc(C(=O)NCc2ccc(C)cc2)cc1S(=O)(=O)N1CCCc2ccccc21` the outcome was “inactive”.
In the case of `COc1ccc(CCNC(=O)c2ccc(CNS(=O)(=O)c3ccc(C(C)(C)C)cc3)cc2)cc1OC`, the outcome is reported as “inactive”.
For `COC(=O)CC1C(=O)NCCN1C(=O)c1ccc(S(=O)(=O)N2CCOCC2)cc1` (stereo not drawn), the outcome was “inactive”.
With `CC1(c2ccc(OC(F)F)cc2)NC(=O)N(CC(=O)NC2CCCC2)C1=O` (stereo not drawn) the outcome was “inactive”.
With `CC(C)CCNc1nc(N2CCCC2)c2c(c1C#N)CCN(C)C2` the outcome was “inactive”.
With `CN(c1ccccc1)S(=O)(=O)c1ccc(NC(=O)CC(=O)c2ccccc2)cc1` the outcome was “inactive”.
With `O=C(CCNC(=O)c1ccc([N+](=O)[O-])cc1)Nc1ccccc1N1CCOCC1` the outcome was “inactive”.
For `O=C(NNC(=O)c1ccc(Cl)c([N+](=O)[O-])c1)c1ccncc1`, the outcome was “inactive”.
`CCN(CC)S(=O)(=O)c1cc(NC(=O)c2cc([N+](=O)[O-])ccc2N2CCOCC2)ccc1C` was tested, and the outcome was “inactive”.
For `Cc1ccc(NC(=O)c2cc([N+](=O)[O-])ccc2N2CCOCC2)cc1C`, the outcome was “inactive”.
With `O=C1C=C(O)CC(c2ccco2)C1` (stereo not drawn) the outcome was “inactive”.
In the case of `CC(=O)C1=C(C)NC(SCC(=O)c2ccc(F)cc2)=C(C#N)C1c1ccco1` (stereo not drawn), the outcome is reported as “inactive”.
For `COc1ccc(NC(=O)Nc2ccc3c(c2)C(=O)N([C@H](C)CO)C[C@H](C)[C@@H](CN(C)S(=O)(=O)c2ccc(OC)cc2)O3)cc1`, the outcome was “inactive”.
In the case of `CCN(CC)CCCNC(=O)C1c2ccccc2C(=O)N(C)C1c1ccc(OC)cc1` (stereo not drawn), the outcome is reported as “inactive”.
For `COc1ccc(/C(N)=N/OC(=O)c2c(-c3ccccc3Cl)noc2C)cc1OC`, the outcome was “inactive”.
For `O=C1/C(=C\c2cc([N+](=O)[O-])ccc2O)SC(=S)N1Cc1ccc(Cl)cc1`, the outcome was “inactive”.
With `CCOc1cc(/C=C2\SC(=O)N(CC(=O)Nc3ccccc3F)C2=O)cc([N+](=O)[O-])c1O` the outcome was “inactive”.
